{"source": "ChEMBL document CHEMBL3433997", "about": "“St. Jude Leishmania screening dataset” (2016)", "note": "Values joined by “and” are separate entries in the source; they are usually repeats but may differ in a detail not shown here. Identical values can stand only once."}
{"target": "Glucose transporter (Leishmania mexicana) (UniProt O61059)", "test": "ST_JUDE_LEISH: Cytotoxicity at 2uM final concentration against transgenic Leishmania Mexicana promastigotes LmGT2 that are glucose transport deficient and complemented with the L. Mexicana glucose transporter 2. Activity is measured by DNA content using SYBR green in vitro", "format": "functional"}
{"smiles": "O=C(NC1CCC(CN2CCC(c3c[nH]c4ccccc34)CC2)CC1)c1ccc(-c2ccccc2[N+](=O)[O-])o1", "note": "(stereo not given)", "inhibition": "-0.67%"}
{"smiles": "Cc1cc(O)cc2c(C3CCN(CC4CCC(NC(=O)/C=C/c5ccccc5Cl)CC4)CC3)c[nH]c12", "note": "(stereo not given)", "inhibition": "3.52%"}
{"smiles": "CC(Cc1ccc(NC(=O)CCCc2ccccc2)cc1)NCCc1cccc(Cl)c1", "note": "(stereo not given)", "inhibition": "2.44%"}
{"smiles": "OC(CNCc1ccccc1OC(F)F)c1cccc(C(F)(F)F)c1", "note": "(stereo not given)", "inhibition": "1.62%"}
{"smiles": "Cc1ccc(CC(C)NC[C@H](O)c2cccc(Cl)c2)cc1", "note": "(stereo not given in full)", "inhibition": "1.47% and 1.06%"}
{"smiles": "Cc1cc(C(=O)NC2CCN(CC3(c4ccc(Cl)cc4)CCC3)CC2)on1", "inhibition": "0.13%"}
{"smiles": "O=C(C=C1c2ccccc2-c2ccccc21)NC1CCC(CN2CCC(c3c[nH]c4ccccc34)CC2)CC1", "note": "(stereo not given)", "inhibition": "-0.17% and -1.28%"}
{"smiles": "CCC1=C[C@@H]2CN(C1)Cc1c([nH]c3ccccc13)[C@@](C(=O)OC)(c1cc3c(cc1OC)N(C)[C@H]1[C@@](O)(C(=O)OC)[C@H](O)[C@]4(CC)C=CCN5CC[C@]31[C@@H]54)C2", "inhibition": "2.69%"}
{"smiles": "CCOC(C(=O)OCC1CCCN1C)(c1ccccc1)c1ccccc1", "note": "(stereo not given)", "inhibition": "0.01%"}
{"smiles": "CC(Cc1ccc(OCc2ccc(CCN(C)C)cc2)cc1)NCCc1cccc(Cl)c1", "note": "(stereo not given)", "inhibition": "-2.69%"}
{"smiles": "COc1cccc(C=CC(=O)NC2CCC(CN3CCC(c4c[nH]c5ccccc45)CC3)CC2)c1OC", "note": "(stereo not given)", "inhibition": "14.2%"}
{"smiles": "CC(=O)C1(c2ccccc2)CCN(CCC(NC(=O)c2cc(C(F)(F)F)cc(C(F)(F)F)c2)c2ccc(Cl)c(Cl)c2)CC1", "note": "(stereo not given)", "inhibition": "5.98%"}
{"smiles": "CN1CC=C(c2c[nH]c3ccc(Br)cc23)CC1", "inhibition": "-0.72%"}
{"smiles": "COc1ccc(CC(C)NCC(O)c2cccc(Br)c2)cc1", "note": "(stereo not given)", "inhibition": "9.13%"}
{"smiles": "FC(F)(F)c1ccc(NC(=S)N2CCC(CN3CCC(c4c[nH]c5ccccc45)CC3)CC2)cc1", "inhibition": "2.98%"}
{"smiles": "O=C(/C=C/c1ccc(Cl)c(Cl)c1)N1CCC(CN2CCC(c3c[nH]c4cc5c(cc34)OCO5)CC2)CC1", "inhibition": "3.71%"}
{"smiles": "O=C(NC1CCC(CN2CCC(c3c[nH]c4ccccc34)CC2)CC1)c1cn(Cc2ccccc2)c2ccccc12", "note": "(stereo not given)", "inhibition": "-1.09%"}
{"smiles": "COc1ccc(CCNCc2ccc3nc(N)cc(C)c3c2)cc1", "inhibition": "-2.66%"}
{"smiles": "CC[C@H]1CN2CC[C@@H]1C[C@H]2[C@H](O)c1cc(N2CCCC(C)(C)C2)nc2ccc(OC)cc12", "inhibition": "0.37%"}
{"smiles": "COC(=O)c1ccc(CC(C)NCC(O)c2cccc(I)c2)cc1", "note": "(stereo not given)", "inhibition": "0.29%"}
{"smiles": "CC[C@H]1CN2CC[C@H]1C[C@H]2[C@H](O)c1cc(-c2ccc3ccccc3c2)nc2ccc(OC)cc12", "inhibition": "3.26%"}
{"smiles": "CC(C)(C)c1ccc(Cn2nc(C(=O)N3CCN(C(=O)C4CCCO4)CC3)c3ccccc32)cc1", "note": "(stereo not given)", "inhibition": "-3.52%"}
{"smiles": "CC(=O)C1(c2ccccc2)CCN(CCC2(c3ccc(Cl)c(Cl)c3)CN(C(=O)c3cccc(Cl)c3)CCO2)CC1", "note": "(stereo not given)", "inhibition": "-1.43%"}
{"smiles": "CCN(CC)CCN1C(=O)C(O)(c2ccccc2Cl)c2c1cc(C#N)cc2C(F)(F)F", "note": "(stereo not given)", "inhibition": "4.08%"}
{"smiles": "C/C=C1\\CN2CC[C@H]1C[C@@H]2[C@@H](O)c1ccnc2ccc(O)cc12", "inhibition": "2.5%"}
{"smiles": "C#CCN1CCC2=C(C1)c1c(O)cc(C(C)C(C)CCc3ccc(F)cc3)cc1OC2(C)C", "note": "(stereo not given)", "inhibition": "-1.42%"}
{"smiles": "CC[C@H]1CN2CC[C@@H]1C[C@H]2[C@H](O)c1cc(-c2ccccc2)nc2ccc(O)cc12", "inhibition": "2.83%"}
{"smiles": "CC(=O)N(Cc1cccc(-c2cccc(CNCCc3ccccc3)c2)c1)C1CCN(Cc2ccccc2)CC1", "inhibition": "4.41%"}
{"smiles": "Cc1[nH]c2ccc(O)cc2c1C1CCN(CC2CCN(C(=O)/C=C/c3ccc(Cl)c(Cl)c3)CC2)CC1", "inhibition": "-0.96%"}
{"smiles": "O=C(/C=C/c1ccc(Cl)c(Cl)c1)N(Cc1ccccc1)C1CCC(CN2CCC(c3c[nH]c4ccccc34)CC2)CC1", "note": "(stereo not given)", "inhibition": "4.05%"}
{"smiles": "O=[N+]([O-])c1ccc(Oc2c(Cl)cc(S(=O)(=O)N3CCC(CN4CCC(c5c[nH]c6ccccc56)CC4)CC3)cc2Cl)c(Cl)c1", "inhibition": "3.15%"}
{"smiles": "CC[C@H]1CN2CC[C@H]1C[C@H]2[C@H](O)c1ccnc2ccc(C#N)cc12", "inhibition": "2.19%"}
{"smiles": "CN(c1ccc(NC(=O)CCOc2ccccc2)cc1)C1CCN(Cc2cccc(O)c2)CC1", "inhibition": "-0.97%"}
{"smiles": "CN1C(=O)[C@H](NC(=O)[C@@H](Cc2ccccc2)NC(=S)Nc2ccccc2)N=C(c2ccccc2)c2ccccc21", "inhibition": "1.74%"}
{"smiles": "Cc1ccc(C2(O)CC3CCC(C2)N3C)cc1", "note": "(stereo not given)", "inhibition": "3.25%"}
{"smiles": "CC(C)CCNC(=O)c1cc(C(=O)c2cc(F)ccc2O)cn(CCC(C)C)c1=O", "inhibition": "6.46%"}
{"smiles": "CC[C@H]1CN2CCc3cc(OC)c(OC)cc3[C@@H]2C[C@@H]1C[C@H]1NCCc2cc(OC)c(OC)cc21", "inhibition": "90.3%"}
{"smiles": "O=C(Nc1cc(C(F)(F)F)cc(C(F)(F)F)c1)N1CCC(CN2CCC(c3c[nH]c4ccccc34)CC2)CC1", "inhibition": "1.9%"}
{"smiles": "CC[C@H]1CN2CC[C@@H]1C[C@H]2[C@H](O)c1cc(-c2cccnc2)nc2ccc(OC)cc12", "inhibition": "4.02%"}
{"smiles": "O=C(/C=C/c1ccc([N+](=O)[O-])cc1)NC1CCC(CN2CCC(c3c[nH]c4ccccc34)CC2)CC1", "note": "(stereo not given)", "inhibition": "0.45%"}
